Out of some 68,000 compounds screened, about 2,700 (4%) showed an effect of 50% or more. Many of the other results were omitted from the sample, so strong results are more common in it than they were.
Each compound was assayed on Plasmodium berghei (assay: Screen against P. berghei liver stage (PbLuc), transformed with Luciferase, at 2uM). Conditions: tested at 2 uM.
Format: functional, HepG2
`Cc1occc1C(=O)N1CCc2c(CNS(C)(=O)=O)cncc2C1` was tested, and the INHIBITION was -15.09%.
`CCCc1cc(CN(C)C2CSCCSC2)n[nH]1` showed an INHIBITION of -71.03%.
Work on `N#Cc1ccc(N2CCCN(CC(=O)N3CCOCC3)CC2)cc1` yielded an INHIBITION of -45.9%.
`Cc1cnc(C(=O)N2CC[C@H]3C[C@@H](c4nc(C)cs4)O[C@@H]3C2)cn1` was tested, and the INHIBITION was 5.85%.
Work on `CC(C)Cc1noc(CN(C)C[C@]2(O)CCCN3CCCC[C@@H]32)n1` yielded an INHIBITION of 58.09%.
In the case of `CC(C(=O)Nc1cccc(F)c1)N(C)CCN1CCOCC1` (stereo not drawn), the INHIBITION is reported as 57.23%.
`COCCC(=O)NCCn1nc(C2CCNC2)c2cccnc21` (stereo not drawn) gave an INHIBITION of 49.9%.
`CC(C)Nc1nc(-c2ccccc2)nc2c1CCN(C(=O)CC#N)CC2` showed an INHIBITION of 27.22%.
For `CC(C)c1n[nH]c(C2CN(C(=O)CCc3cscn3)CCO2)n1` (stereo not drawn), the INHIBITION was 53.33%.
`Cc1nc(C2CCN(C(=O)c3cscn3)CC2)c2sccn12` gave an INHIBITION of 45.5%.
`Cc1ccc(C)c(OC(C)C(=O)Nc2cccnc2)c1` (stereo not drawn) gave an INHIBITION of 1.42%.
`O=C(NCC1CCCO1)c1nc2c(s1)CCCN2Cc1ccccc1` (stereo not drawn) gave an INHIBITION of 29.3%.
`COCCC1(CO)CCCN(Cc2ccc(C(F)(F)F)nc2)C1` (stereo not drawn) was tested, and the INHIBITION was 26.66%.
`O=C(N1CCCC1)N1CCN(CC2CC2)c2ncccc2C1` showed an INHIBITION of -3.08%.
`O=C(CCn1cccn1)NS(=O)(=O)N1CCCc2ccccc21` gave an INHIBITION of -1.45%.
`N#Cc1ccccc1N1CCCN(C(=O)CCc2nccs2)CC1` was tested, and the INHIBITION was 63.95%.
Compound `Cn1c(N)nnc1SCc1cc(Br)ccc1Cl` has an INHIBITION of 55.36%.
In the case of `Cn1ccnc1CN1CCCC(CCCc2ccccn2)(C(N)=O)C1` (stereo not drawn), the INHIBITION is reported as -11.32%.
`Fc1cccc2[nH]c(CN3CCc4cncnc4C3)nc12` was tested, and the INHIBITION was 7.24%.
Work on `CC(C)c1cc(N[C@H](C(N)=O)C(C)C)n2nccc2n1` yielded an INHIBITION of -48.3%.
`CNC(=O)c1ccc(C(=O)N2CCCCC2Cn2cc(C)cn2)cn1` (stereo not drawn) was tested, and the INHIBITION was 61.96%.
`CCNC(c1ccc(Cl)cc1)c1cccnc1` (stereo not drawn) gave an INHIBITION of 8.37%.
For `O=C(Cc1ccc2c(c1)CCO2)N1CCN(c2nccs2)CC1`, the INHIBITION was -11.34%.
`CCC(O)CN1CCN(C(=O)C2(c3ccc(C)c(OC)c3)CC2)CC1` (stereo not drawn) was tested, and the INHIBITION was -10.44%.
Work on `O=C(NCCN1CCOC1=O)c1ccc2sccc2c1` yielded an INHIBITION of 61.27%.
In the case of `CSCC(=O)N(C)Cc1ccc(N(C)C)cc1`, the INHIBITION is reported as -20.68%.
For `Cn1nc(Br)c2c(NCCS(N)(=O)=O)ncnc21`, the INHIBITION was 20.21%.
With `Cc1ccc(C)c(CC(=O)NC2CCS(=O)(=O)CC2)c1` the INHIBITION was 29.13%.
In the case of `Cn1cc(C(=O)NCCc2ccc(OC3CCCC3)cc2)ccc1=O`, the INHIBITION is reported as -25.78%.
With `CCn1cc(-n2cc3nc(N4CCOCC4)[nH]cc-3c2=O)cn1` the INHIBITION was 37.89%.
`Cn1c(N)nnc1SCc1c(F)cccc1Br` was tested, and the INHIBITION was -3.53%.
With `Cc1ccccc1CC(C)NC(=O)Nc1cnn(CC(N)=O)c1` (stereo not drawn) the INHIBITION was 81.1%.
`CCc1csc(CCNC(=O)CC2CCN(C(C)C)CC2)n1` gave an INHIBITION of -2.5%.
Work on `CN(C)S(=O)(=O)N1C[C@H]2CC[C@@H](C1)N(Cc1ccc3c(c1)OCCO3)C2` yielded an INHIBITION of 8.48%.
Compound `Cc1c[nH]nc1C1CCN(C(=O)C2CCCC2)C1` (stereo not drawn) has an INHIBITION of 41.21%.
In the case of `Cc1cnn(CCNCc2nc(CNC(=O)c3ccccc3)no2)c1`, the INHIBITION is reported as 47.23%.
Work on `Cc1cc(C2CCCN(S(=O)(=O)c3cn[nH]c3)C2)ccn1` (stereo not drawn) yielded an INHIBITION of 49.07%.
`CCCn1cnnc1CNC(=O)C1COc2ccc(OC)cc2C1` (stereo not drawn) was tested, and the INHIBITION was 21.14%.
With `CCN(Cc1ccncc1)C(=O)C1COc2c(cccc2OC)C1` (stereo not drawn) the INHIBITION was 57.75%.
With `CN(Cc1nc(COc2ccccc2)no1)CC1Cc2ccccc2O1` (stereo not drawn) the INHIBITION was 8.03%.
For `CN(C)c1ccc(CN2C[C@@H]3CC[C@H]2CN(C2CCOCC2)C3)cn1`, the INHIBITION was 25.52%.
`N#Cc1c(Cl)nsc1N1CCN(CC2CCCCC2)CC1` gave an INHIBITION of 29.89%.
With `CC(C)C(C)(C#N)NC(=O)Cn1cc(Cl)cn1` (stereo not drawn) the INHIBITION was 26.74%.
In the case of `Cc1cnn(CC2CCCN2Cc2nc3ccccc3n2C)c1` (stereo not drawn), the INHIBITION is reported as 9.9%.
For `O=C(NC1CCCC1)O[C@H]1COCCN(c2nc3ccccc3s2)C1`, the INHIBITION was 51.26%.
Compound `Cc1occc1C(=O)N1CCCC2(CCN(CCN3CCCC3)C2=O)C1` (stereo not drawn) has an INHIBITION of -15.36%.
Compound `NS(=O)(=O)N1CCc2ccc(NC(=O)CC(F)(F)F)cc21` has an INHIBITION of 6.91%.
`CCc1ccc(CN2CCC3(CC2)C(=O)N(C)CCN3CC)cc1` was tested, and the INHIBITION was 47.42%.
In the case of `CN(C)CCOc1ccccc1N1CCN(C(=O)C(C)(C)C#N)CC1`, the INHIBITION is reported as -4.91%.
`CCc1nc(C)ncc1C(=O)N1CCCC(n2nc(C)nc2C)C1` (stereo not drawn) gave an INHIBITION of 36.92%.
`Cn1ccnc1CN1CC[C@H](O)[C@@H](n2ccc(=O)[nH]c2=O)CC1` showed an INHIBITION of 31.14%.
For `CN(C)C(=O)[C@H]1C[C@H]2CN(CCc3ccccc3)C[C@@H]1O2`, the INHIBITION was 28.38%.
Work on `Cc1cc2nc(CO[C@H]3CN(C4CCCCC4)C[C@H]3F)[nH]c2cc1C` yielded an INHIBITION of 18.65%.
